# Data as given in PubChem BioAssay AID720697 (Broad Institute, 2013).
# Measured potencies and affinities stand elsewhere. Results filed as inconclusive are left out. A number with no mark means an inactive call.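 How the source made its calls: active means signal loss with fitted half-maximal concentration at or below twice the top valid tested dose in every test run; inconclusive means runs disagree, flat 30 to 70% signal loss, or poor fit; inactive means all runs flat, opposite direction, or potency beyond limit.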
# Test: HEK293T cytotoxicity, dose response, cytotoxicity control for miR-122 modulator project, cell-based, inhibitor set, cherry-pick, set 2 (AID 720697);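 further: 0% = median of neutral control wells and -100% = MG132 positive control wells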
# Settings: HEK293T viability, CellTiter-Glo luminescence, 48 h; series mostly up to 26 µM; activity change, negative = cytotoxicity: at the top concentration
row,Compound,"activity change, negative = cytotoxicity"
1,COCC(=O)N(C[C@H]1[C@H](c2ccccc2)[C@H](CO)N1C(=O)NC(C)C)C(C)C,33.3% [at 23.5 µM]
2,CCC(=O)N1[C@H](CO)[C@H](c2ccccc2)[C@@H]1CN(CC)C(=O)c1ccccc1,138% [at 23.5 µM]
3,COCC(=O)N1C[C@H]2[C@@H](c3ccccc31)[C@H](CO)N2C(=O)Nc1ccccc1Cl,72.2%
4,CC(=O)N(C)C[C@@H]1[C@@H](c2ccc(-c3cccc(C#N)c3)cc2)[C@H](CO)N1C(C)=O,-15.5%
5,Cc1cccc(NC(=O)c2sc3nc(-c4ccc(F)cc4)cn3c2C)n1,102%
6,Cc1cc(C)cc(Oc2ccc(NC(=O)C3CC=CCC3C(=O)O)cc2)c1 (stereo not given),12.6%
7,COc1ccc(N2CCN(C(=O)CSc3nnc(CNc4ccccc4)o3)CC2)cc1,72.4%
8,C/C=C/c1ccc([C@@H]2[C@H](CO)N(Cc3ccccn3)[C@H]2CNC(=O)CC)cc1,82.8%
9,COCCN(C[C@H]1[C@H](c2ccccc2)[C@@H](CO)N1C(=O)C1CCC1)C(C)=O,162% [at 23.5 µM]
10,CN(C)C(=O)c1ccc(-c2ccc([C@H]3[C@@H](CO)N4CCCCN(C(=O)C5CCCC5)C[C@@H]34)cc2)cc1,39.4%
11,CN(C)CCCNC(=O)C[C@@H]1CC[C@@H]2[C@@H](COc3ccc(NC(=O)NC4CCCC4)cc3C(=O)N2C)O1,65.9% [at 23.5 µM]
12,CN1C(=O)c2cc(NC(=O)c3ccc(C(F)(F)F)cc3)ccc2OC[C@H]2O[C@H](CC(=O)NCc3ccc4c(c3)OCO4)CC[C@@H]21,-12.6%
13,CCS(=O)(=O)Nc1ccc2c(c1)C(=O)N(C)C[C@@H](OC)[C@H](C)CN(CC1CCCC1)[C@H](C)CO2,52.2%
14,C/C=C/c1ccc([C@@H]2[C@@H](CNC(=O)CC)N(Cc3ccccn3)[C@H]2CO)cc1,92%
15,CCCNC(=O)C[C@H]1CC[C@H]2[C@@H](COc3ccc(NC(=O)c4cc(F)cc(F)c4)cc3C(=O)N2C)O1,87.8%
16,CO[C@H]1CN(C)C(=O)c2ccc(NS(C)(=O)=O)cc2OC[C@H](C)N(C(=O)CN(C)C)C[C@H]1C,100%
17,O=C(Nc1ccccc1F)N1C[C@H]2[C@@H](c3ccccc31)[C@@H](CO)N2C(=O)C1CC1,-34.8%
18,CN1C(=O)c2cc(NC(=O)c3cccc(F)c3)ccc2OC[C@H]2O[C@@H](CC(=O)NC3CCC3)CC[C@H]21,-34.2%

row,Compound,"activity change, negative = cytotoxicity"
1,COC(=O)C[C@H]1CC[C@H]2[C@H](COc3ccc(NC(=O)NC(C)C)cc3C(=O)N2C)O1,52%
2,C/C=C/c1ccc([C@@H]2[C@@H](CN(C)C(=O)CC)N(C(=O)NC(C)C)[C@H]2CO)cc1,128%
3,N=c1c2c(-c3ccccc3)c(-c3ccccc3)n(Cc3ccccc3)c2ncn1CCO,-63%
4,CN1C(=O)c2cc(NC(=O)Nc3ccccc3Cl)ccc2OC[C@H]2O[C@H](CC(=O)O)CC[C@H]21,68.5%
5,Cc1cc(C(=O)N/N=C/c2cc(Br)ccc2OC(=O)c2ccccc2)n[nH]1,-27.6%
6,Cc1cc(C)cc(NC(=O)Nc2ccc3c(c2)C(=O)N(C)[C@@H]2CC[C@H](CC(=O)O)O[C@@H]2CO3)c1,-11.5%
7,CN1C(=O)c2cc(NC(=O)c3ccc4c(c3)OCO4)ccc2OC[C@H]2O[C@@H](CC(=O)O)CC[C@@H]21,128%
8,CNC(=O)C[C@@H]1CC[C@@H]2[C@H](COc3ccc(NC(=O)NC(C)C)cc3C(=O)N2C)O1,41.3%
9,CC(=O)N1[C@H](CO)[C@@H](c2ccccc2)[C@H]1CN(C(=O)NC(C)C)C1CCCC1,40%
10,C/C=C/c1ccc([C@@H]2[C@@H](CO)N(C(C)=O)[C@H]2CN(C(=O)COC)C(C)C)cc1,-3.91%
11,CO[C@@H]1CN(C)C(=O)c2cc(NC(=O)Nc3cc(Cl)cc(Cl)c3)ccc2OC[C@H](C)NC[C@H]1C,10.9%
12,CCNC(=O)Nc1ccc2c(c1)C(=O)N(C)[C@H]1CC[C@@H](CC(=O)NCCOC)O[C@@H]1CO2,90.1%
13,C/C=C/c1ccc([C@@H]2[C@@H](CO)N(C(C)=O)[C@@H]2CN(CC)C(=O)CN(C)C)cc1,39.3%
14,CCCC(=O)Nc1ccc2c(c1)C(=O)N(C)[C@H]1CC[C@@H](CC(=O)NCCN3CCCCC3)O[C@H]1CO2,43.1% [at 23.5 µM]
15,O=C(c1ccccc1)N1C[C@H]2[C@@H](c3ccccc31)[C@@H](CO)N2C(=O)CN1CCOCC1,15.9%
16,COc1cccc(C(=O)Nc2ccc3c(c2)C(=O)N(C)[C@H]2CC[C@H](CC(=O)NCc4ccc(F)cc4)O[C@@H]2CO3)c1,117%
17,CCNC(=O)Nc1ccc2c(c1)C(=O)N(C)[C@H]1CC[C@H](CC(=O)Nc3cccc(F)c3)O[C@@H]1CO2,148%
